# Source: PubChem BioAssay (National Center for Advancing Translational Sciences (NCATS))
# A selection: hits, their analogues and other compounds. The true share with any hit is near 1.5%.
# GALK inh: qHTS Assay for Inhibitors of Human Galactokinase (GALK); P51570; Purified GALK, Kinase-Glo residual ATP luminescence; Potency, µM (series often up to 57.5 µM), actives largely listed as inhibitors; hit rate 0.007% among 270,000
# Target sequence (P51570 whole entry, looked up): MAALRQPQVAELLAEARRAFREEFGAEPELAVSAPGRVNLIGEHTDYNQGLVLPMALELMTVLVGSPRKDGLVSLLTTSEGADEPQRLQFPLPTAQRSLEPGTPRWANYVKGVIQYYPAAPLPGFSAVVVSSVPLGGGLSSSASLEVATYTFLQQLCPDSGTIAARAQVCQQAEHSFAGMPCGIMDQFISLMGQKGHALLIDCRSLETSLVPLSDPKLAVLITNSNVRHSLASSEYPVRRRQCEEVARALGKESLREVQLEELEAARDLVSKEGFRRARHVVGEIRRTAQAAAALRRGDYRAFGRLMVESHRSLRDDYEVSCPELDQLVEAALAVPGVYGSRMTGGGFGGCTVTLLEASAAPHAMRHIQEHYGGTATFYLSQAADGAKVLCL
#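 The enzyme phosphorylates galactose (100 uM) using ATP (35 uM); inhibition is detected as higher residual ATP, quantified by bioluminescence after 1 h reaction at room temperature, pH 8.0.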
# rTrxR1 inhibitor: qHTS Assay for Inhibitors of Mammalian Selenoprotein Thioredoxin Reductase 1 (TrxR1): qHTS; Thioredoxin reductase 1, cytoplasmic (Rattus norvegicus), O89049; recombinant rTrxR1, NADPH fluorescence consumption, selenite substrate; Potency, µM (highest dose often 114 µM), hits mostly inhibitors; hit rate 1% among 390,000; also: nearly all actives have a fitted effect of over 65% in size
#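 Rat TrxR1 (90 nM in the dispensed reagent) was pre-reduced with 400 uM NADPH for 5 min at room temperature, then incubated with compound for 15 min. After 400 uM selenite was added, NADPH fluorescence (Ex 340/Em 450 nm) was followed for 8 min.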
# TrxR1 substrate: qHTS Assay for Substrates of Mammalian Selenoprotein Thioredoxin Reductase 1 (TrxR1): qHTS; Thioredoxin reductase 1, cytoplasmic (Rattus norvegicus), O89049; AID 588456, 2011; purified TrxR1 substrate turnover, NADPH consumption readout; Potency, µM (series often up to 114 µM); hit rate 0.01% among 390,000; also: nearly all actives have a fitted effect of over 50% in size
#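 Rat TrxR1, dispensed at 90 nM, was prereduced with 400 uM NADPH (final) for 5 min at ~22 deg C, then incubated with compound 15 min before 400 uM selenite. A first-read NADPH fluorescence drop versus no-compound background flagged substrates.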
# USP1-UAF1 inh: Inhibitors of USP1/UAF1: Primary Screen; recombinant USP1/UAF1, Ub-Rhodamine cleavage fluorescence; AID 743255, 2014; hit rate 0.23% among 390,000; Ubiquitin carboxyl-terminal hydrolase 1 (Homo sapiens), O94782; Potency, µM (doses to about 57.1 µM), usual class: inhibitors; also: nearly all actives have a fitted effect of over 60% in size
#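 USP1/UAF1 complex at 1 nM was preincubated with compound for 15 min at room temperature, then Ub-Rho substrate (150nM final) was added. Fluorescence (480/540 nm) was read kinetically, 6 reads every 60 seconds.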
# Coupling enz: qHTS Assay for Inhibitors of Fructose-1,6-bisphosphate Aldolase from Giardia Lamblia: Coupling assay counterscreen; hit rate 0.67% among 290,000; AID 2472, 2010; activity change, negative = inhibition, % at 58.2 µM, hits read low; coupling enzyme system counterscreen, AmpLite Red fluorescence; in the data active = activity change below about -30%
#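 Compounds tested against the coupling enzymes alone at 57.5 uM final; readout was AmpLite Red fluorescence (525/598 nm) after 20 min at RT.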
# A number is an active result; 0 = inactive; ? = inconclusive; - = no result given; ! = not active in a repeat; [ ] = another dose, or the depositor's remark. Unless noted, calls follow the shape of the dose curve; as a rule, active = well fitted curve in the direction sought with a large enough effect; inconclusive = small, poorly fitted or top-dose-only effect, or another doubt; inactive = no such curve, though single readings can be large; an effect the other way counts as inactive or inconclusive.
SMILES,GALK inh,rTrxR1 inhibitor,TrxR1 substrate,USP1-UAF1 inh,Coupling enz
Cn1cccc1/C=C1/SC(=S)N(CC(=O)O)C1=O,0,?,?,?,0
O=C(NCCc1c[nH]c2ccccc12)c1ccccc1O,-,-,-,-,0
COCCN=c1scc(-c2cccs2)n1/N=C/c1ccc(O)c(O)c1O,0,0,0,0,-33
CCOC(=O)c1cccc(NC(=O)c2oc3c(c2C)-c2[nH]ncc2CC3)c1,-,0,0,?,-
COc1ccc(Cl)c2sc(N(CCN(C)C)C(=O)CCS(=O)(=O)c3ccc(C)cc3)nc12,-,?,0,0,-
O=C(CCN1C(=O)c2ccccc2Sc2ncccc21)Nc1ccc(F)cc1,-,7.1µM,0,0,-
CCCCN1C(=O)/C(=C/C=C2/CC(C)(C)CN2C)SC1=S,0,0,0,22.4µM,0
CN(C)CCN(C(=O)CCS(=O)(=O)c1ccccc1)c1nc2c(F)cccc2s1,0,25µM,0,0,0
O=C1/C(=C\c2ccc(Cl)cc2)CCC1CNc1ccc(Cl)cc1 (stereo not given),-,7.9µM,0,0,-
CN(C)c1cc(N/N=C\c2ccccc2)nc(N(C)C)n1,0,0,0,?,-39.1
O=CNc1ccc(/C=C/c2ccnc3ccccc23)cc1,-,0,0,-,-
Cc1ccc(N2C(=O)C(Cl)=C(Nc3c(C)n(C)n(-c4ccccc4)c3=O)C2=O)cc1,0,17.8µM,0,0,0
Cc1ccc(C(=O)OCn2ncc(Cl)c(Cl)c2=O)cc1,0,12.6µM,0,0,0
CCOC(=O)/C=C/C(=O)OCC(=O)NCc1ccccc1,0,25.1µM,0,0,0
O=C(CSc1ccc(-c2ccco2)nn1)NCc1ccc(Cl)cc1,0,28.2µM,0,0,0
COc1ccc(NC(=O)Cn2ncc(Cl)c(Cl)c2=O)cc1S(=O)(=O)N1CCOCC1,0,28.2µM,0,0,0
CCOc1ccc(CC2NCCc3cc(OCC)c(OCC)cc32)cc1OCC (stereo not given),0,50.1µM,0,0,0
C/C(CCc1oc2ccc(Cl)cc2c1-c1ccc(C)o1)=N\O,0,10µM,0,0,0
CN1CCC2(CC1)C1CN(C)CC=C1C(C#N)=C(N)C2(C#N)C#N (stereo not given),0,0,0,28µM!,0
Oc1cc(CNCc2ccccc2)c(O)cc1CNCc1ccccc1,-,79.4µM,0,?,-
Cc1cc[n+](CCC2CCCCC2)cc1,-,0,0,-,-
COc1cccc(/C=C2/SC(=S)N(CC(=O)Nc3nccs3)C2=O)c1,-,0,0,-,-
O=C(O)CSC1CC(=O)N(c2ccc(Cl)cc2)C1=O (stereo not given),0,0,0,0,0
CC(SC1=NS(=O)(=O)c2ccccc21)C(=O)O (stereo not given),-,0,0,-,-
N=C1/C(=C\c2coc3ccccc3c2=O)C(=O)N=C2SC(c3ccncc3)=NN12,?,?,0[0.0914 µM],28.2µM,0
SMILES,GALK inh,rTrxR1 inhibitor,TrxR1 substrate,USP1-UAF1 inh,Coupling enz
Cc1ccc(S(=O)(=O)N2CCCCC2)cc1NC(=O)Cn1ncc(Cl)c(Cl)c1=O,-,50.1µM,0,0,-
Cc1ccc2c(c1)CCCN2C(=O)c1cnn2c1NC(=C1CC1)C=C2C(F)F,-,0,0,-,-
Cc1ccc2sc(N(CCCN(C)C)C(=O)CCS(=O)(=O)c3ccccc3)nc2c1C,0,18µM,0,?,0
O=C(/C=C/c1cccc(O)c1)c1cccnc1,0,?,0,0,0
CCOc1ccc(C(O)c2nccn2Cc2ccccc2)cc1 (stereo not given),0,0,0,0,0
CN(C)CCNC(=O)C(c1ccccc1)c1ccccc1,0,0,0,0,0
CNc1nc(-c2ccccc2)c(-c2ccccc2)s1,-,0,0,-,-
CC[C@@H]1C(c2cccc(C)c2)=NN(c2ccc(Br)cc2)[C@H]1C(=O)N1CCOC1=O,-,-,-,-,0
Cc1c(NS(=O)(=O)c2cccs2)cccc1-c1nc2cccnc2s1,0,0,0,0,0
CCOc1ccc(NC(=O)COC(=O)c2ccccc2OCc2ccccc2Br)cc1,-,0,0,-,-
CCCSc1cc(NCCOC(=O)CCC)c([N+](=O)[O-])c2nonc12,0,?,0,0,0
CC(C)(C)c1ccc(-n2nc(C#N)c(Cl)cc2=O)cc1,0,15.8µM,0,?,0
O=C(CCl)N=c1sccn1Cc1cccc2ccccc12,0,?,0,0,0
COc1ccccc1N1C(=O)CC(N(O)c2ccccc2)C1=O (stereo not given),-,0,0,0,0
COc1ccc(C(=O)Nc2cc(C(=O)c3ccccc3)c(C)oc2=O)cc1,0,11µM,0,0,0
O=[N+]([O-])c1ccc2c(c1)C=CC2,-,12.6µM,0,-,-
Cc1cc(=O)[nH]c(SCC(=O)c2ccc(O)c(O)c2)n1,0,56µM,0,0,0
CCCN1CNc2c(c(=O)[nH]c(=S)n2CCc2ccc(OCC)c(OCC)c2)C1,-,0,0,-,-
Oc1cc2c(cc1C(c1ccc(Cl)c(Cl)c1)N1CCCC1)OCO2 (stereo not given),0,3.55µM,0,0,0
Cc1ccc(/C=C/C(=O)Nc2ccncc2)o1,0,79µM,0,0,0
CC(c1ccccc1)C1CC(=O)N(Cc2ccco2)C1=O (stereo not given),0,39.8µM,0,0,0
Cc1ccc(/C=C/C(=O)N2CC(=O)Nc3ccccc32)o1,0,79µM,0,0,0
COc1ccc(C(=O)CCS(=O)(=O)c2ccc(C)cc2)cc1,0,14µM,0,0,0
CCOc1ccccc1-n1c(CN2CCN(C(=O)c3ccco3)CC2)nc2ccccc2c1=O,0,20µM,0,0,0
CN(C)c1ccc(/C=C/C(=O)c2ccc3c(c2)OCO3)cc1,-,0,0,25.1µM,-
SMILES,GALK inh,rTrxR1 inhibitor,TrxR1 substrate,USP1-UAF1 inh,Coupling enz
COc1cccc2c1C(=O)c1c(O)c3c(c(O)c1C2=O)C[C@@](O)(C(=O)CO)C[C@@H]3OC1C[C@@H](N)[C@H](O)[C@H](C)O1 (stereo not given in full),-,-,-,-,0
CCOc1ccc(-c2nnc(SCC(=O)NCc3ccc(Cl)cc3)o2)cc1,-,50µM,0,0,-
COc1ccccc1C1NC(c2ccc3c(c2)OCO3)=CC(c2ccccc2O)N1 (stereo not given),-,0,0,-,-
Cc1c(C)c2c(OCC(=O)N3CCC(C(=O)NCC(C)C)CC3)cc3c(c2oc1=O)CCC(C)(C)O3,0,0,0,0,0
O=C1S/C(=C\C=C\c2ccco2)C(=O)N1c1ccccc1,0,50µM,0,0,0
CCc1cc(=O)oc2cc(OC(=O)c3ccco3)ccc12,0,0,0,0,-
Oc1ccc(NCc2ccccc2OCc2ccc(Cl)cc2)cc1,-,79.4µM,0,?,-
C=C1C(=O)C2=CC1CCC(=O)C1(C)CCC(OC(C)=O)C(C)(C)C1CC2O (stereo not given),-,50.1µM,0,0,-
